Screens from PubChem.
E coli growth-1 = E. coli V3065 growth inhibition, primary screen, counter-screen for AddAB inhibitor project, absorbance, OD600. 18 h. inhibition, % at 11.9 µM. 330,000 compounds, 0.27% hits;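 active = inhibition above the campaign's mean inhibition across all tested compounds plus 3 SD, cut at about 9.9% in these data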;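 also: uninfected addAB+ strain grown without phage in ampicillin broth; 0% = DMSO wells and 100% = ciprofloxacin 0.95 µg/ml wells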
E coli growth-2 = E. coli growth inhibition, primary screen, OD600; AID 1053175, 2014; OD600 absorbance (concentration not given with the values); Escherichia coli growth, 23 h; hits give low values; 330,000 compounds, 0.21% hits;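 active = OD600 absorbance below the run mean of sample wells minus 3.6 SD, in any replicate, cut at about 0.56 in these data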
Tat export inh = E. coli Tat export inhibitors, primary screen, MC4100, TorA-mCherry reporter, fluorescence, single point; inhibition, % at 10 µM; 340,000 compounds, 0.036% hits; AID 488895, 2010;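 active = mean replicate inhibition at least 50% and at least half of replicates individually reaching 50%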;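 also: exported cargo escapes ClpAP degradation while cytoplasmic cargo is degraded and loses fluorescence; 0% = median of neutral control wells and 100% = median of NaSCN control wells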
phage Ecoli inh = growth loss of phage-infected E. coli, primary screen, RecBCD inhibitor project, absorbance, with phage, HTS. inhibition, % at 11.9 µM. 360,000 compounds, 0.26% hits; in the data active = inhibition above about 11%
AddAB inh = growth inhibition of E. coli expressing H. pylori AddAB, primary screen, AddAB inhibitor project, absorbance; inhibition, % at 11.9 µM; 330,000 compounds, 0.29% hits; AID 435030, 2010; in the data active = inhibition above about 12%;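 also: 0% = vehicle wells of infected cells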
AddAB confirm = growth loss of phage-infected E. coli expressing H. pylori AddAB, confirmation, AddAB inhibitor project, absorbance, E. coli V3065, T4 phage, triplicate; shares compounds with AddAB inh; OD; T4 phage with gene 2 nonsense mutations; inhibition, % at 11.9 µM; 880 compounds, 64% hits; AID 488942, 2010;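 active = mean inhibition above a set limit taken from the earlier primary screen, cut at about 13% in these data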;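 also: higher means less bacterial growth since AddAB block lets phage replicate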
RecBCD counter = growth loss of RecBCD+ E. coli with mutant T4 phage, counter-screen for AddAB inhibitor project, absorbance, V66 E. coli; shares compounds with AddAB inh; OD growth; inhibition, % at 11.9 µM; 880 compounds, 73% hits; AID 488955, 2010;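 active = mean inhibition above the mean of solvent-only control wells plus 3 SD, cut at about 4% in these data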;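 also: optical density read after an 18 h incubation at 37 °C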
bact viab count = bacterial viability inhibition counter-screen, confirmation, counter-screen for AddAB inhibitor project, absorbance; shares compounds with AddAB inh; AID 488956, 2010; 880 compounds, 35% hits; absorbance (AddAB counterscreen); inhibition, % at 11.9 µM; in the data active = inhibition above about 25%
RecBCD conf = growth loss of phage-infected RecBCD+ E. coli, confirmation, RecBCD inhibitor project, absorbance, E. coli V66, T4 gene 2 phage; shares compounds with phage Ecoli inh; inhibition, % at 11.9 µM; 890 compounds, 45% hits; E. coli V66 + T4 2- phage, growth OD; AID 651982, 2013;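 active = mean inhibition over triplicates exceeding the hit threshold derived in the original primary screen, cut at about 11% in these data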
Ecoli viability = E. coli viability inhibition, counter-screen for RecBCD inhibitor project, absorbance, high throughput; absorbance (OD) growth; shares compounds with phage Ecoli inh; AID 651983, 2013; 890 compounds, 29% hits; inhibition, % at 11.9 µM; in the data active = inhibition above about 20%;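 also: E. coli strain V66 grown with compound alone and no phage infection; 0% = bacteria with DMSO vehicle only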
AddAB counter = growth loss of phage-infected AddAB-carrying E. coli, confirmation, counter-screen for RecBCD inhibitor project, absorbance, E. coli V3065, T4 phage | E. coli expressing H. pylori AddAB + T4 phage, OD growth; gene 2 mutant T4, recBCD-deleted host | 890 compounds, 45% hits | AID 651984, 2013 | inhibition, % at 11.9 µM | shares compounds with phage Ecoli inh;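 active = mean inhibition above the solvent-only control wells' mean plus 3 SD, cut at about 22% in these data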;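 also: higher means less bacterial growth from phage killing when AddAB is blocked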
* hit, by the source's call. Hits are enriched below; roughly 0.5% of the tested compounds scored in any of these assays.

For CC(=O)Nc1ccc2nc(NC(=O)c3ccco3)sc2c1 the results were E coli growth-1 -0.6, E coli growth-2 0.681, Tat export inh -0.1, phage Ecoli inh -0.5 and AddAB inh 0.6.
`O=C(N/N=C/c1ccc(O)c(O)c1O)/C(=C/c1ccc([N+](=O)[O-])cc1)NC(=O)c1ccccc1` gave E coli growth-1 20.0*, Tat export inh 7.4, phage Ecoli inh 15.1*, AddAB inh 15.9*, AddAB confirm 5.8, RecBCD counter 9.5*, bact viab count 1.6, RecBCD conf 0.5, Ecoli viability 3.4 and AddAB counter 1.6.
`O=C(C=Cc1ccc(S(=O)(=O)N2CCOCC2)cc1)NC(=S)NCCCn1ccnc1` gave E coli growth-2 0.674.
For CCN1/C(=C/c2ccc3cc(C)ccc3[n+]2CC)Sc2ccccc21 the results were E coli growth-1 27.6*, E coli growth-2 0.222*, Tat export inh 3.7, phage Ecoli inh 13.8*, AddAB inh 25.3*, AddAB confirm 45.7*, RecBCD counter 13.9*, bact viab count 30.3*, RecBCD conf 5.6, Ecoli viability 4.2 and AddAB counter 16.3.
Cc1ccc2ccc(C(Nc3ccccc3)c3ccc(C(C)C)cc3)c(O)c2n1 (stereo not drawn) was read as phage Ecoli inh 9.3.
`C/C(=N\OCc1nc2ccccc2c(=O)n1/N=C/c1cc(C)cc([N+](=O)[O-])c1O)c1ccccc1` gave E coli growth-1 8.5, Tat export inh -1.2, phage Ecoli inh 8.6 and AddAB inh 8.4.
`O=C(NNC(=O)c1ccccc1O)c1cc2ccccc2o1` gave E coli growth-1 12.9*, E coli growth-2 0.545, Tat export inh 2.7, phage Ecoli inh 11.0*, AddAB inh 19.7*, AddAB confirm 10.0, RecBCD counter 11.2*, bact viab count 8.3, RecBCD conf 7.7, Ecoli viability 10.4 and AddAB counter 3.7.
Cc1ccc(C(=O)NS(=O)(=O)c2ccc(N=NN(C)C)cc2)cc1 was read as E coli growth-1 70.2*, E coli growth-2 0.648, Tat export inh -8.6, phage Ecoli inh 12.8*, AddAB inh 100.5*, AddAB confirm 0.0, RecBCD counter -0.9, bact viab count -0.8, RecBCD conf -0.2, Ecoli viability 1.2 and AddAB counter -0.6.
CSc1nc2ccc(Cl)cc2[nH]1 was read as E coli growth-1 2.0, E coli growth-2 0.703, Tat export inh 5.5, phage Ecoli inh 3.7 and AddAB inh 1.4.
Screening Cc1noc(C)c1S(=O)(=O)Nc1ccc2c(c1)CC(=O)N(C(C)CO)CC(C)C(CN(C)CC1CC1)O2 (stereo not drawn) returned E coli growth-2 0.694.
Screening CCCC(=O)NC(c1ccccc1)c1ccc2cccnc2c1O (stereo not drawn) returned E coli growth-1 31.8*, Tat export inh 4.1, phage Ecoli inh 20.5*, AddAB inh 23.6*, AddAB confirm 25.5*, RecBCD counter 24.7*, bact viab count 21.0, RecBCD conf 18.1*, Ecoli viability 23.9* and AddAB counter 29.4*.
Screening FC(F)(F)c1ccccc1C=NNc1ccccn1 returned E coli growth-2 0.658.
